In PubChem BioAssay AID1445 (SRMLSC, 2008) one finds inhibition data, which are given here for 92 compounds.

SMILES strings stand for the structures. About 910 (0.41%) of roughly 220,000 compounds were called active. This is one part of a sample in which actives are shown more often than they occur.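 Rule for the calls: active = primary inhibition above the hit cutoff, then over 50% inhibition at one or more dose response concentrations (cut at about 23% in these data, passing the limit was not always enough); inconclusive = conflicting primary data, or primary hits not chosen for dose response; inactive = low primary inhibition, or under 50% at every dose.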 Potency and affinity values are given separately. Where a SMILES comes first, the peptide text is derived from it.

The target of this test is Aminopeptidase N (Plasmodium falciparum (isolate 3D7)) (UniProt O96935). Nature of the test: malaria alanyl aminopeptidase activity blockers – biochemical, fluorogenic H-Leu-NHMec substrate, 1536-well (AID 1445).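 Note: plate controls were DMSO full reaction for no effect and no enzyme background for full effect.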 To be noted: recombinant M1AAP, H-Leu-NHMec fluorogenic kinetic assay; at 30 µM, stronger effect = higher value unless noted.
Sequence of Aminopeptidase N (Plasmodium falciparum (isolate 3D7)) (O96935 whole entry, looked up): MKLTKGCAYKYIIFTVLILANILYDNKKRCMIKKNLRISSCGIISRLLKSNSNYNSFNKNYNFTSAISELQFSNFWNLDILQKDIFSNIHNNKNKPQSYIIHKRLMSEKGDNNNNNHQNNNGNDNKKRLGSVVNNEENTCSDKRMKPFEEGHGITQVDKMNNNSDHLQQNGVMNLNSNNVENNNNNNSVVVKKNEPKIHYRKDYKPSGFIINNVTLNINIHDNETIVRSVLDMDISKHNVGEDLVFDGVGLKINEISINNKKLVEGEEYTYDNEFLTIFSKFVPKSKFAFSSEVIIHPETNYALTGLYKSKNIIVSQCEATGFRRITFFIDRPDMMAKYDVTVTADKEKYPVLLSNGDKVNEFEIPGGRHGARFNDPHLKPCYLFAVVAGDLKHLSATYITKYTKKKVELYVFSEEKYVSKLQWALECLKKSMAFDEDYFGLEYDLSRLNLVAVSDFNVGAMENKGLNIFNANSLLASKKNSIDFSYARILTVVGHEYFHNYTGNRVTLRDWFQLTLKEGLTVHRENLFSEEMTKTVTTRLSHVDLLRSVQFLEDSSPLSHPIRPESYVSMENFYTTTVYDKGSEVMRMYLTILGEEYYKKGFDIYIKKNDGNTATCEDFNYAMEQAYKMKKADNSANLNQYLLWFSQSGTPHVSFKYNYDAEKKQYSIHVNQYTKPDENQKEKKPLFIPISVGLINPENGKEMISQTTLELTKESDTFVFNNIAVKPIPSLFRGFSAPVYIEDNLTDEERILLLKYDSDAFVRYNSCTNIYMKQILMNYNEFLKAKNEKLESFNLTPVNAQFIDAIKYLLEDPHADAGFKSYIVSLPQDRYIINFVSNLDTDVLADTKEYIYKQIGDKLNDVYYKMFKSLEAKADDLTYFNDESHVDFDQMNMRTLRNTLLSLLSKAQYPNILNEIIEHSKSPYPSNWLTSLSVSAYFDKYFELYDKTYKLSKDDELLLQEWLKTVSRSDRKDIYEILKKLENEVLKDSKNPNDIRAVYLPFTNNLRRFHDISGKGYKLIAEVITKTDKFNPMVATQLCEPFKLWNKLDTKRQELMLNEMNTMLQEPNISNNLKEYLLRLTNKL
As a reminder, the inhibition is the relative decrease from the control value, in per cent. As for `O=[N+]([O-])c1ccccc1/C=N/N1CCN(c2ccc(Cl)cc2)CC1`, the inhibition is 1.05% (inactive).

Consider `CC1=Nn2c(nc(-c3ccccc3)c2-c2ccccc2)N(CC(N)=O)C(=O)C1`, for which the inhibition is -0.64% (inactive).

Turning to `O=C(CSc1nnc(CCCN2C(=O)c3cccc4cccc(c34)C2=O)n1-c1ccccc1)N1CCCCC1`, the inhibition was 3.42% (inactive).

For the compound `Cc1cnc(C(=O)Nc2cccc3cccnc23)cn1`, the inhibition is 24.3% (active).

As for `COc1ccc(-c2nnc(SCC(=O)Nc3ccccc3)n2C)cc1`, the inhibition was 0.31% (inactive).

Turning to `CC(C)[C@H](NC(=O)[C@H](CC(=O)O)NC(=O)[C@H](CCCCN)NC(=O)[C@@H](N)CCCN=C(N)N)C(=O)N[C@@H](Cc1ccc(O)cc1)C(=O)O` (H-RKDVY-OH), the inhibition was -1.63% (inactive).

In the case of `Cc1ccccc1NC(=O)N1CCc2ccccc2C1`, the inhibition is 1.94% (inactive).

In the case of `C#CCN1C(=O)S/C(=C/c2cc(C)n(CC)c2C)C1=O`, the inhibition is 9.33% (inactive).

As to `O=C(O)c1c2c(nc3ccc(S(=O)(=O)N4CCC(C(=O)NC5CCCCCC5)CC4)cc13)CCCC2`, the inhibition is 23.1% (inactive).

Take `COCCCN(C(=O)c1cc2c(s1)CCC2)c1c(N)n(Cc2ccccc2)c(=O)[nH]c1=O`: the inhibition was -2.38% (inactive).

On to `Cc1ccc(C)c(CN2CCCN(C(=O)Cn3ncc4c3-c3ccccc3OC4)C2)c1`, for which the inhibition was 3.24% (inactive).

For `Cc1ccccc1C(=O)NC1CCN(CC(=O)NCc2ccc(F)cc2)CC1`, the inhibition is 3.39% (inactive).

In the case of `COc1cccc(-n2c(CN3CCN(Cc4ccccc4)CC3)nc3ccc([N+](=O)[O-])cc3c2=O)c1`, the inhibition was 4.64% (inactive).

For `O=c1[nH]c2ccc(Br)cc2c(-c2ccccc2)c1N1CCOCC1`, the inhibition is 3.65% (inactive).

For `CCOC(=O)c1ccc(-n2c(C)nc3ccccc3c2=O)cc1`, the inhibition was 3.03% (inactive).

For `Cc1cc(=O)[nH]c(-c2ccccc2O)n1`, the inhibition is 10.9% (inactive).

Take `Cc1cc2c(c(SCC(N)=O)n1)C(=O)OC2`: the inhibition was 0.63% (inactive).

On to `CC12CNCC(C)(CN(C3(O)C(=O)Nc4ccc(Br)cc43)C1)C2=O` (configuration not stated), for which the inhibition is -7.16% (inactive).

For the compound `COc1cccc(/C=N/Nc2ncnc3scc(-c4ccccc4)c23)c1O`, the inhibition is 2.95% (inactive).

As to `COc1cccc(Cn2nnc(C(=O)NCc3ccc(F)cc3)c2N)c1`, the inhibition is -3.49% (inactive).

`O=C(NCc1cccs1)C(Cc1ccccc1)NS(=O)(=O)c1cccs1` (configuration not stated): the inhibition was 13.3% (inactive).

For the compound `Fc1ccc(CN2CCSCC2)cc1Br`, the inhibition was 0.38% (inactive).

As to `C/C=C/C(=O)N1CC2(CC(c3cccc(NC(=O)CC(c4ccccc4)c4ccccc4)c3)=NO2)C[C@H]1C(N)=O` (some centres not stated), the inhibition was 12.4% (inactive).

With `Cc1ccc(NC(=O)N2CCC(C(=O)NCc3ccccc3)CC2)cc1`, the inhibition was 26.3% (active).

Turning to `O=C(N/N=C(\Cc1ncc[nH]1)c1ccccc1)c1ccccc1`, the inhibition is 19.5% (inactive).

On to `Cc1cc2c(=O)oc(-c3ccccc3Br)nc2s1`, for which the inhibition is -4.08% (inactive).

`COC(=O)CSC1=C(C#N)C(c2ccc(C(C)C)cc2)CC(=O)N1` (configuration not stated): the inhibition was 23.7% (active).

Take `O=c1[nH]c2sc3c(c2c2nncn12)CCCC3`: the inhibition was 2.29% (inactive).

For `COCc1cc(C)nc(OCC(=O)N/N=C/c2ccco2)c1C#N`, the inhibition was 9.71% (inactive).

Turning to `O=S(=O)(Nc1ccc2c(c1)OCCO2)c1cccs1`, the inhibition was -2.25% (inactive).

Take `Nc1ccc(Nc2nc(-c3cc4ccccc4oc3=O)cs2)cc1`: the inhibition was 6.86% (inactive).

As to `Cc1ccc(C)c(-n2c(Cc3cccs3)n[nH]c2=S)c1`, the inhibition was -6.44% (inactive).

As to `Cc1ccc(C2=NNC(=O)C(c3c[nH]c4ccccc34)C2)cc1` (configuration not stated), the inhibition was 1.55% (inactive).

Regarding `CC1CCC(C(C)C)C(OC(=O)COC(=O)c2cc(O)ccc2N)C1` (configuration not stated), the inhibition was 6% (inactive).

As to `Cc1ccc(N2C(=S)NC3c4ccccc4OC2(C)C3C(=O)N(C)C)cc1` (configuration not stated), the inhibition was 2.84% (inactive).

With `CCOC(Cn1c(SCc2cc(C(C)=O)ccc2OC)nc2ccccc2c1=O)OCC`, the inhibition was 2.96% (inactive).

For the compound `O=C(NN1C(=O)/C(=C/c2cccs2)SC1=S)c1ccncc1`, the inhibition was 20.6% (inactive).

As to `CN1C(=O)S/C(=C/c2ccccc2OCc2ccc(C(=O)O)cc2)C1=O`, the inhibition is 6.59% (inactive).

Take `O=C(Cc1c[nH]c2ccccc12)N/N=C/c1ccccc1O`: the inhibition was 20.7% (inactive).

For `O=C1NN(c2ccccc2)C(=O)/C1=C/c1ccc(-c2ccc(Cl)c(C(=O)O)c2)o1`, the inhibition was 32.2% (inactive).

Take `Cc1ccc(C(=O)c2coc3ccc(O)c(Cl)c23)cc1`: the inhibition is 2.57% (inactive).

As to `O=C(O)c1ccc(-c2nc3ccccc3s2)o1`, the inhibition is -2.11% (inactive).

`Cc1cc(C)c2[nH]c(=O)c(=O)[nH]c2c1`: the inhibition was 4.16% (inactive).

`Cc1ccc(CNC(=O)CCNS(=O)(=O)c2ccc(C)cc2)cc1`: the inhibition was 9.63% (inactive).

Turning to `COc1ccc(N=CC2=C(O)CC(C)(C)CC2=O)cc1`, the inhibition is 13.6% (inactive).

On to `CSc1nnc(-c2ccccc2N=Cc2c(C)[nH]n(-c3ccccc3)c2=O)c(=O)[nH]1`, for which the inhibition was 11.9% (inactive).

With `COc1ccc(N/C(C)=C2/C(=O)C(=O)N(CCO)C2c2ccc(Br)cc2)cc1` (configuration not stated), the inhibition is 7.27% (inactive).

In the case of `COc1ccc(C(=O)/C(=C\c2sccc2C)c2nc3ccccc3o2)cc1`, the inhibition is 2.1% (inactive).

With `CCN(CC)CCCN1C(=O)c2oc3ccccc3c(=O)c2C1c1cccs1` (configuration not stated), the inhibition was 23.3% (active).

With `CCn1c(O)c(N=NC(=O)Cn2ccc(C(F)(F)F)n2)c2ccccc21`, the inhibition is 5.05% (inactive).

With `CCc1nc2sc3c(c2c(=O)n1N)CC(C)(C)OC3`, the inhibition was -0.3% (inactive).

Regarding `Cc1cc(Cl)ccc1OCC(=O)OC(C)C(=O)NC(N)=O` (configuration not stated), the inhibition is -2.23% (inactive).

With `O=C(O)c1ccc(N/N=C/c2ccc(-c3cccc(Cl)c3)o2)cc1`, the inhibition is 13.1% (inactive).

Regarding `COc1ccc2[nH]c(=O)c(CN(C3CCCCC3)C(c3nnnn3Cc3ccco3)C(C)C)cc2c1` (configuration not stated), the inhibition is 23.7% (active).

As to `CCCOc1ccc(Cc2nc(N)nc(N)n2)cc1`, the inhibition was -6.23% (inactive).

Take `CN1CCN(Cc2c(O)c(Cl)cc3c(-c4ccccc4)cc(=O)oc23)CC1`: the inhibition is 19.7% (inactive).

As for `Nc1nonc1C(=O)N/N=C/c1ccncc1`, the inhibition was 9.52% (inactive).

For the compound `O=C(CSc1nnc(SCc2ccccc2)s1)N/N=C/c1ccc(Cl)cc1Cl`, the inhibition is 5.23% (inactive).

Turning to `O=C(NCc1ccccc1)c1onc(CSc2ccccn2)c1C(=O)NCc1ccccc1`, the inhibition is 4.51% (inactive).

For the compound `C[C@H](NC(=O)c1nc[nH]c1C(=O)NCCCCCNC(=O)OC(C)(C)C)C(=O)OC(C)(C)C`, the inhibition is -4.42% (inactive).

Regarding `O=S(=O)(Nc1ncnc2sc3c(c12)CCC3)c1cc(F)ccc1F`, the inhibition was 11.3% (inactive).

Consider `O=C(N/N=C/c1ccc([N+](=O)[O-])o1)c1cc2c(ccc3ccccc32)o1`, for which the inhibition was 5.62% (inactive).

Turning to `CCCc1cc(=O)oc2c(CN3CCOCC3)c(O)ccc12`, the inhibition was 21.8% (inactive).

As for `CCc1nnc(NS(=O)(=O)c2ccc(NC(=S)NC(=O)/C=C/c3ccccc3)cc2)s1`, the inhibition was 13.3% (inactive).

As to `O=C(COc1ccc(Br)cc1)N1CCOCC1`, the inhibition is -2.69% (inactive).

As for `O=C(O)c1cc(-c2ccc(/C=C3\NC(=O)N(c4ccccc4)C3=O)o2)ccc1Cl`, the inhibition was 18.7% (inactive).

Regarding `O=C(NCCc1ccc(Cl)cc1)C1CCN(S(=O)(=O)c2ccc(Br)s2)CC1`, the inhibition was 4.81% (inactive).

Turning to `Cn1cnnc1SCC(=O)Nc1ccc2nc(SCc3ccccc3F)sc2c1`, the inhibition is -0.14% (inactive).

In the case of `COc1ccc(NC(=O)C2CCN(S(=O)(=O)c3cccc4cccnc34)CC2)cc1OC`, the inhibition was 2.6% (inactive).

For `CC1=C(C#N)C(=O)NC(=O)/C1=C/c1ccc(-c2ccc(S(N)(=O)=O)cc2)o1`, the inhibition is 28.5% (inactive).

As to `CCCCn1c(C)csc1=Nc1cccnc1`, the inhibition was 4.71% (inactive).

As to `COc1cc(C2C(C#N)=C(N)Oc3n[nH]c(-c4cccnc4)c32)cc(Br)c1O` (configuration not stated), the inhibition is 17.3% (inactive).

Turning to `CCCCn1c(SCC(=O)Nc2nccs2)nc2ccccc2c1=O`, the inhibition is 1.43% (inactive).

`CCN(CC)C(C(=O)NC1CCCCC1)c1ccc(C)cc1` (configuration not stated): the inhibition was -1.29% (inactive).

As for `O=C(NCc1cccs1)c1nc2c(nnn2Cc2ccc(F)cc2)c(=O)[nH]1`, the inhibition is 2.78% (inactive).

As to `C/C(=N/NC(=O)c1sc(NS(=O)(=O)c2ccccc2)nc1C)c1ccccc1`, the inhibition was 18.9% (inactive).

Turning to `O=C(CC(Cc1ccccc1)c1ccco1)NC1CCCCC1` (configuration not stated), the inhibition is 3.48% (inactive).

Take `O=C(NC1CCCCC1)NC1CC2CCC(C1)N2C(=S)NCc1ccco1` (configuration not stated): the inhibition was 19.9% (inactive).

Turning to `COc1ccc(Cn2nnc3c(=O)[nH]c(C(=O)NCCc4ccc(F)cc4)nc32)cc1OC`, the inhibition was 24.5% (active).

With `CCCc1ccc(OCc2ccc(C(=O)O)o2)c(OC)c1`, the inhibition was 1.24% (inactive).

Take `CC(=O)Nc1ccc(NC(=O)c2ccccc2S(=O)(=O)c2ccccc2[N+](=O)[O-])cc1`: the inhibition was 6.51% (inactive).

Consider `COc1cccc(/C=C2\SC(=S)N(C(C(=O)O)c3ccccc3)C2=O)c1OC` (configuration not stated), for which the inhibition was 18.2% (inactive).

For `CC(C)(C)n1nnnc1C(c1cccs1)N1CCN(Cc2ccc3c(c2)OCO3)CC1` (configuration not stated), the inhibition was 3.23% (inactive).

As to `COc1ccc(S(=O)(=O)N2CCOCC2)cc1NC(=O)CO/N=C/c1ccccc1OC(F)F`, the inhibition was 8.16% (inactive).

Take `CSc1ncc(Cl)c(C(=O)Nc2cccc(C)c2)n1`: the inhibition was 6.29% (inactive).

Turning to `COc1ccccc1C(=O)Nn1c(C2CCC2)nc2ccccc2c1=O`, the inhibition is 28.5% (inactive).

`CCc1cc(=O)oc2c(CN3CCCC3)c(O)c(Cl)cc12`: the inhibition was 18.3% (inactive).

Take `CSCCC1C(C#N)=C(N)Oc2n[nH]c(-c3cccs3)c21` (configuration not stated): the inhibition is 23.8% (active).

Consider `Cc1ccc(-c2nc(SCC(=O)NCCN3C(=O)CSC3=O)[nH]c2-c2ccc(C)cc2)cc1`, for which the inhibition was -5.28% (inactive).

Turning to `CCC(=O)Oc1oc(-c2ccccc2)nc1C=Nc1ccc(C)cc1`, the inhibition is 1.55% (inactive).

Turning to `C=CCN(C#N)c1nc(OC)nc(N2CCCC2)n1`, the inhibition was -0.65% (inactive).

Regarding `Cc1cc(C)c(S(=O)(=O)NCC(=O)O)cc1C`, the inhibition was -7.15% (inactive).
